Screening results deposited in PubChem by National Center for Advancing Translational Sciences (NCATS).
In the library only some 5.2% were active in any assay of this set; here they are far more common.
IDH1 R132H inh: blocks human mutant IDH1 R132H enzyme | 390,000 compounds, 0.093% hits | IDH1-R132H enzyme, NADPH consumption, diaphorase/resazurin fluorescence | AID 602179 | Potency, µM (top dose mostly 76.6 µM), for inactives: top-dose activity change, negative = inhibition, actives largely listed as inhibitors; further: nearly all actives have a fitted effect of over 65% in size
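IDH1-R132H (0.5 ug/mL dispensed) in pH 7.5 Tris buffer was preincubated 30 min with compound, then given a substrate mix of 0.016 mM NADPH and 2 mM alpha-KG for 80 min at room temperature; remaining NADPH was read by diaphorase/resazurin fluorescence.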
TrxR1 substrate: is turned over as a substrate by rat TrxR1; Potency, µM (titrated, usually from 114 µM), without a hit: top-dose activity change, negative = substrate turnover; purified TrxR1 substrate turnover, NADPH consumption readout; 390,000 compounds, 0.01% hits; further: nearly all actives have a fitted effect of over 50% in size
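Rat TrxR1, dispensed at 90 nM, was prereduced with 400 uM NADPH (final) for 5 min at ~22 deg C, then incubated with compound 15 min before 400 uM selenite. A first-read NADPH fluorescence drop versus no-compound background flagged substrates.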
VDR inhibitor: inhibitors of human vitamin D receptor; P11473; VDR-SRC2-3 peptide fluorescence polarization, 2 h; Potency, µM, for inactives: max response, negative = inhibition, hits mostly inhibitors; 400,000 compounds, 0.93% hits
Target sequence (P11473 whole entry, looked up): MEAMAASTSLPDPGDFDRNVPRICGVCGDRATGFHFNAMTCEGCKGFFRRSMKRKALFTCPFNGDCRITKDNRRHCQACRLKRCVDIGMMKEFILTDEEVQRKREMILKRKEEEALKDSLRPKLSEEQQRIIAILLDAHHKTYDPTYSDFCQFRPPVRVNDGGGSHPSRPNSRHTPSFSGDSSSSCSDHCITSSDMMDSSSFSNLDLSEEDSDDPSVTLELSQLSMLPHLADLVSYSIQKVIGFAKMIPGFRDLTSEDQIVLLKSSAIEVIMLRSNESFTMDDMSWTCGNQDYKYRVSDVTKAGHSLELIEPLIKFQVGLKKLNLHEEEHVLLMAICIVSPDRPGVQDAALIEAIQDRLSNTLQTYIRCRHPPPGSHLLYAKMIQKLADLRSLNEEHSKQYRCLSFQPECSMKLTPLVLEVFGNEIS
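After 23 nl compound addition and a short centrifugation, plates sat for 2 hours at ambient temperature; polarization of fluorescence then indicated loss of VDR binding to peptide SRC2-3.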
TrxR1 inh: rat TrxR1 inhibition; 390,000 compounds, 1% hits; recombinant rTrxR1, NADPH fluorescence consumption, selenite substrate; Potency, µM (titrated, usually from 114 µM), without a hit: at the top dose activity change, negative = inhibition, actives largely listed as inhibitors; AID 588453; further: nearly all actives have a fitted effect of over 65% in size
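Rat TrxR1 (90 nM in the dispensed reagent) was pre-reduced with 400 uM NADPH for 5 min at room temperature, then incubated with compound for 15 min. After 400 uM selenite was added, NADPH fluorescence (Ex 340/Em 450 nm) was followed for 8 min.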
PLK1 PBD block: blocks phosphopeptide binding to human PLK1 polo-box domain; P53350; Plk1 PBD binding of FITC phosphopeptide, fluorescence polarization; Potency, µM, for the others: max response, negative = inhibition, hits mostly inhibitors; 360,000 compounds, 2.8% hits; further: series mostly up to about 57 µM; nearly all actives have a fitted effect of over 65% in size
Sfp inh: blocks B. subtilis Sfp PPTase activity. Biochemical Sfp PPTase activity, qHTS. Potency, µM, for the others: largest response in the series, negative = inhibition, usual class: inhibitors. 310,000 compounds, 3.5% hits. AID 1490;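 further: the enzyme is Sfp with the accession as filed and its product quenches rhodamine fluorescence; 0% = enzyme reaction without inhibitor and -100% = no enzyme wells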
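Fluorescence-quenching assay with 15 nM Sfp, 5 uM rhodamine-CoA and 12.5 uM BHQ-2-labelled ybbR peptide in pH 7.6 Hepes/MgCl2 buffer. Enzyme was pre-incubated with compound for 15 min at room temperature. Rate was taken from the 30-min fluorescence change (525/598 nm).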
Active calls of the source: *; ? = inconclusive; · = no result shown; ! = not active in a repeat; [ ] = dose if it differs, or a comment. The call rests on the fitted dose curve; in most records, active means well fitted curve in the direction sought with a large enough effect; inconclusive means small, poorly fitted or top-dose-only effect, or another doubt; inactive means no such curve, though single readings can be large; an effect the other way counts as inactive or inconclusive. Unless noted, on the % scale 0 is the no-effect control and ±100 the full control effect; potency means the concentration at half of the fitted maximal effect.

SMILES	IDH1 R132H inh	TrxR1 substrate	VDR inhibitor	TrxR1 inh	PLK1 PBD block	Sfp inh
Cc1ccc2nc(Cl)c(-c3ccccc3)cc2c1	8%	6%[11.4 µM]	10%	17%[11.4 µM]	-3%	·
COCCN1C(=O)COc2ccccc2C1C(=O)Nc1ccc2c(c1)OCCO2 (stereo not drawn)	·	·	·	·	2%	·
COc1ccc(CS(=O)(=O)/C(Cl)=C(/Cl)C(=O)Nc2ccc(OC)nc2)cc1	5%	7%[57.1 µM]	40µM*	?	?	1%
N=c1n(CCN2CCCCC2)c2ccccc2n1CC(=O)c1ccc(Cl)c(Cl)c1	11%	3%	-5%	7%[57.1 µM]	-10%	35µM*
CCOC(=O)C1=C(C)N(C)C(=O)NC1c1cccc2ccccc12 (stereo not drawn)	-8%	-7%	?	-11%	11µM*	-2%
CC(C)(C)C(=O)NCC12C=CC(O1)C1C(=O)N(c3ccccc3)C(=O)C12 (stereo not drawn)	-2%	1%	?	18µM*	-16%	-1%
CC1(C)c2[nH]c3ccccc3c2C[C@@H]2C(=O)N(Cc3ccco3)C(=O)N21	·	0%	-5%	-29%	·	·
C[C@@H]1O[C@@H](Oc2c(-c3cc(O)c(O)c(O)c3)oc3cc(O)cc(O)c3c2=O)[C@H](O)[C@H](O)[C@H]1O	-1%	-5%	-15%	-3%[57.1 µM]	?	32µM*!
CC(C)C(C)NC(=O)CSc1ccc(S(=O)(=O)N2CCOCC2)cn1 (stereo not drawn)	-11%	0%	6%	15%	-11%	·
O=C(O)Cn1c(SCCOc2ccccc2F)nc2ccccc21	-3%	-1%[57.1 µM]	-15%	16%[57.1 µM]	19µM*	22%
NC(N)=NCCC[C@@H](N)C(=O)NCC(=O)N[C@@H](CC(=O)O)C(=O)N[C@@H](Cc1c[nH]c2ccccc12)C(=O)O	·	·	4%	·	·	9%
Cc1ccccc1S(=O)(=O)Cc1ccc(C(=O)NC2CCCCC2)o1	0%	7%	-24%	-4%	21µM*	17%
Cc1ccc(NC(=O)C(NC2CCCc3ccccc32)c2ccccc2)cc1Cl (stereo not drawn)	-1%	-2%[57.1 µM]	19%	1%[57.1 µM]	-18%	45µM*
O=C1CCCN1CC(O)CS(=O)(=O)Cc1ccc(Cl)cc1 (stereo not drawn)	1%	2%	-2%	10%	8%	·
Cc1nc2sc(C(c3ccco3)N3CCN(c4ccc(F)cc4)CC3)c(O)n2n1 (stereo not drawn)	1%	1%[57.1 µM]	-7%	2%[57.1 µM]	-8%	45µM*
O=C1C(Cl)=C(Nc2ccccc2O)C(=O)N1c1ccccc1	4%	-4%	?	45µM*	8.4µM*	22µM*
COC(=O)[C@H]1[C@H]2CC3c4[nH]c5ccccc5c4CCN3C[C@@H]2CC[C@@H]1O (stereo partly drawn)	·	·	·	·	·	-2%
O=C(CCS(=O)(=O)c1cc(Br)cc2c1N(C(=O)C1CC1)CC2)N1CCN(c2cccc(Cl)c2)CC1	0%	-8%	9%	3%	·	·
O=C(Nc1ccccc1)c1cccc(S(=O)(=O)Nc2cccc(F)c2)c1	2%	-2%[57.1 µM]	10%	9%[57.1 µM]	·	·
N#CC1=C(S)N(c2ccccc2)C(c2ccc(-c3ccccc3Cl)o2)NC1=O (stereo not drawn)	?	-9%	40µM*	?	19µM*	40µM*
CCOc1ccc(CNC(=O)Cn2ccc3cc(S(=O)(=O)N4CCCC4)ccc32)cc1	1%	3%[57.1 µM]	-14%	22%[57.1 µM]	27µM*	3%
COc1ccc(NC(=O)CSc2ccc(-c3ccco3)nn2)cc1	0%	-9%	-16%	50µM*	-25%	32µM*
Cc1ccc(C)c(N(C(=O)c2snc(C(N)=O)c2N)C(C(=O)NCC2CCCO2)c2cccs2)c1 (stereo not drawn)	-14%	20%[57.1 µM]	79µM*	25%[57.1 µM]	30µM*	2%
COC(=O)[C@H](Cc1ccccc1)N(Cc1ccc(C)cc1)S(C)(=O)=O	·	-4%	·	16%	·	·
CC(=O)Nc1ccc(SCC(=O)N(C)CC(=O)Nc2ccccc2Cl)cc1	0%	5%[57.1 µM]	79µM*	40%[57.1 µM]	7.5µM*	·
CCOc1ccccc1OC(=O)c1cc2ccccc2oc1=O	7%	-2%	?	12%	21µM*	16%
CCc1nn2c(=O)cc(COC(=O)C(CC)c3ccccc3)nc2s1 (stereo not drawn)	14%	1%[57.1 µM]	1%	17%[57.1 µM]	·	·
CC(C)(C)N1C(=O)c2ccccc2NC(=O)C1C(=O)NCCc1ccccc1F (stereo not drawn)	·	·	·	·	-9%	·
CCOC(=O)/C=C/C(=O)Nc1ccc(S(=O)(=O)Nc2c(C)cc(C)cc2C)cc1	-3%	-8%	6%	-5%	-11%	8%
O=C(COc1ccccc1C(=O)OCC(=O)Nc1cccc2ccccc12)Nc1ccc(Br)cc1	·	-5%	·	3%	·	·
